Source: PubChem BioAssay
Activity calls are given as the source filed them. How the calls were made is not given here.

What follows are molecules tested against Pantothenate synthetase (Mycobacterium tuberculosis (strain ATCC 25618 / H37Rv)) (UniProt P9WIL5) (assay: Coupled enzyme confirmation of inhibitors against recombinant Mtb PanC (AID 375;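 further: 0% = full reaction with vehicle and 100% = no enzyme background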)). Conditions: coupled enzyme assay; at 10 µM, stronger effect = higher value.
Chain of Pantothenate synthetase (Mycobacterium tuberculosis (strain ATCC 25618 / H37Rv)) (P9WIL5 whole entry, looked up): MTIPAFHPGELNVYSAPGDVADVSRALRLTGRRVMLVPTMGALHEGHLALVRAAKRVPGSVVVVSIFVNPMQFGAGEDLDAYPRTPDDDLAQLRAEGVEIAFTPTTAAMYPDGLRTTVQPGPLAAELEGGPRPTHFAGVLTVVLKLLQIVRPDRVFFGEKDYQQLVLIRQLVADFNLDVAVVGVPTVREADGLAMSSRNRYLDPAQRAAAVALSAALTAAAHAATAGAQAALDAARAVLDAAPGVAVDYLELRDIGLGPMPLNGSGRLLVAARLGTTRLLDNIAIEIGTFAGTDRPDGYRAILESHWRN

Row | Compound | inhibition
1 | COCCOC(=O)c1[nH]c2c(c1C)C(=O)CC(c1ccc(N(C)C)cc1)C2 (configuration not stated) | 0% (inactive)
2 | CCOc1ccccc1CN(Cc1ccco1)S(=O)(=O)c1ccc(-n2cnnn2)c(OC)c1 | 8% (inactive)
3 | CNC(=O)c1ccc2nc(NC(C)=O)sc2c1 | 0% (inactive)
4 | Cc1cccc(COc2ccc(/C(O)=C3\C(=O)C(=O)N(CCN(C)C)C3c3ccncc3)cc2)c1 (configuration not stated) | 13% (inactive)
5 | O=C1c2ccccc2C(Nc2cccnc2)N1Cc1ccccc1Cl (configuration not stated) | 0% (inactive)
6 | Cc1ccc(OCC(O)Cn2c(NCCc3ccccc3)nc3c2c(=O)[nH]c(=O)n3C)cc1 (configuration not stated) | 0% (inactive)
7 | O=c1oc2ccccc2c(O)c1CN1CCCCC1 | 0% (inactive)
8 | CC1CCCN(C(=O)CN2C(=O)c3ccccc3C2=O)C1 (configuration not stated) | 3% (inactive)
9 | CS(=O)(=O)N(CC(=O)O)c1cccc(Cl)c1 | 3% (inactive)
10 | O=C(COC(=O)CCC1CCCC1)Nc1ccc(Cl)cn1 | 2% (inactive)
11 | Cc1nc(C)c(C(=O)OCC(=O)N2CCN(c3ccccc3)CC2)s1 | 0% (inactive)
12 | COc1cc2c(cc1NC(=O)CN1CCN(S(=O)(=O)c3ccc(F)cc3)CC1)oc1ccccc12 | 0% (inactive)
13 | Oc1ccc(C=Nc2cccc3ncccc23)c(O)c1 | 2% (inactive)
14 | CCCCN(CCCC)C(=O)CN(C)S(=O)(=O)c1ccc2c(c1)n(C)c(=O)c(=O)n2C | 5% (inactive)
15 | CC1(C)CC(=O)C2=C(C1)OC(=O)C2(NC(=O)c1cccs1)C(F)(F)F (configuration not stated) | 1% (inactive)
16 | CCOC(=O)C(C)(C)Sc1nc2c(cnn2-c2ccc(C)cc2)c(=O)[nH]1 | 0% (inactive)
17 | O=C(CN1C(=O)NC2(CCCCCC2)C1=O)N1CCC(Cc2ccccc2)CC1 | 2% (inactive)
18 | CCCCOC(=O)Nc1nc2ccc(OC)cc2s1 | 5% (inactive)
19 | CC(=O)NCCOc1cccc(OCCNC(C)=O)c1 | 2% (inactive)
20 | CCOC(=O)C1CCCN(c2c(Nc3ccc(C)c(C)c3)c(=O)c2=O)C1 (configuration not stated) | 2% (inactive)
21 | CC(C)Cc1nc(S(=O)(=O)c2ccc(Cl)cc2)c(N2CCOCC2)o1 | 0% (inactive)
22 | CCSc1nnc(NC(=O)C(CC)(C(F)(F)F)C(F)(F)F)s1 | 0% (inactive)
